This is a sample that favours compounds with a hit; in the whole collection about 2.3% have one here.
ELG1 DNA repair: inhibitors of ELG1-dependent DNA repair in HEK293T cells | 2.3% of 330,000 active | HEK293T ELG1-luciferase reporter, luminescence, 16 h; DNA damage induced by 5-fluorouridine | AID 504467 | Potency, µM (top dose mostly 46.1 µM), for the others: at the top dose activity change, negative = inhibition, usual class: inhibitors; note: potency is the fitted concentration of half-maximal effect; % is set by controls: 0 for no effect and ±100 for the full control effect; nearly all actives have a fitted effect of over 55% in size
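Luminescence from the luciferase reporter, measured 30 min after ONE-Glo reagent at room temperature, was the read-out. Beforehand, 2,000 cells per well were exposed for 16 hr at 37 °C to 5-fluorouridine together with compound or vehicle.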
TRPV1 PAM: potentiators of human vanilloid receptor 1 (TRPV1) | Q8NER1 | TRPV1-expressing cells, Fluo-8 calcium influx, capsaicin EC20 potentiation | potentiation, % at 8.33 µM | 0.02% of 320,000 active; in the data active = potentiation above about 80%; inconclusive = between about 30% and that limit; note: 0% is about no effect
Target sequence (Q8NER1 whole entry, looked up): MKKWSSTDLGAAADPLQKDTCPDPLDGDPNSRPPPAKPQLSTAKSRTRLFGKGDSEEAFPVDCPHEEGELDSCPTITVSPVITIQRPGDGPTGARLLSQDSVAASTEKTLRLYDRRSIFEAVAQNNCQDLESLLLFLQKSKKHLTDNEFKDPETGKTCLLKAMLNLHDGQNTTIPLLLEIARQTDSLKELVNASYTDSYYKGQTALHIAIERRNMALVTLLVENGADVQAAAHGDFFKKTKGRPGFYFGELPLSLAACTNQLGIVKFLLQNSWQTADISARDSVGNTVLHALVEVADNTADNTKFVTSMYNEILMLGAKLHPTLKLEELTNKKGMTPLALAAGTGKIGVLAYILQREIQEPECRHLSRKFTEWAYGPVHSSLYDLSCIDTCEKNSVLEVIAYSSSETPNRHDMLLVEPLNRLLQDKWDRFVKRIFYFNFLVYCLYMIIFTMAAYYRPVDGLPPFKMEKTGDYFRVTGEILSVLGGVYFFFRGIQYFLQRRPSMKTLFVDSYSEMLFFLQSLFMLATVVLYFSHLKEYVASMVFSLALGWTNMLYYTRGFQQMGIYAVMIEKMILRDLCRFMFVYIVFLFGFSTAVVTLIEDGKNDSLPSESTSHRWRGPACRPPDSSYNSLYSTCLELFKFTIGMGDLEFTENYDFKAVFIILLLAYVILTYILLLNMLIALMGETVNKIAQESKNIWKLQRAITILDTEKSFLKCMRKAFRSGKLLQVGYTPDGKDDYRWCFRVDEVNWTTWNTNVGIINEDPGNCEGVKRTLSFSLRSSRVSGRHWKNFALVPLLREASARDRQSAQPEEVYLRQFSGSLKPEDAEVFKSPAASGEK
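Fluo-8 calcium influx in TRPV1-expressing cells, kinetic read (ex 480/em 520 nm). Compound added and read 3 min for agonist activity, followed by capsaicin at EC20 final and 2 min further read for enhancement.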
Giardia killer: kills Giardia lamblia. activity change, % at 7.66 µM, hits read low. Giardia lamblia trophozoite viability. 0.15% of 340,000 active; in the data active = activity change below about -80%; inconclusive = between about -30% and that limit;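 note: parasites exposed to compound for two days anaerobically before the ATP read; % is set by controls: 0 for no effect and ±100 for the full control effect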
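Trophozoites 100 cells/well + cpd; 48 hrs, 37 deg C, anaerobic. ATPLite 1-Step added, 15-30 min RT, luminescence read (ATP-based viability).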
FUS suppressor: suppressors of FUS proteinopathy in yeast. S. cerevisiae FUS-expressing, growth rescue, OD600, 24 h. Potency, µM (titrated, usually from 76.6 µM), usual class: activators. 0.24% of 390,000 active. AID 1347120;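 note: potency is the fitted concentration of half-maximal effect; plate controls were DMSO vehicle for no effect and reference control for full effect; nearly all actives have a fitted effect of over 55% in size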
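Toxicity suppression screen in FUS-yeast. Cells induced with 2% galactose, starting OD 0.005, treated 24hr at 30C with compounds at multiple final concentrations; growth by OD600.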
TRPV1 ag: activates the human vanilloid receptor TRPV1 | Q8NER1 | TRPV1-expressing cells, Fluo-8 calcium influx, agonist mode | activation, % at 8.33 µM | 0.19% of 320,000 active; in the data active = activation above about 80%; inconclusive = between about 30% and that limit; note: 0% is about no effect
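TRPV1-expressing cells were cultured overnight at 35.5C and loaded with Fluo-8 calcium dye for 40 to 90 min at room temperature. After a 10 s baseline, compound was added and calcium influx was read kinetically for 3 min (ex 480/em 520 nm).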
Active calls of the source: *; i = inactive; ? = inconclusive; nt = no result given. Unless noted, calls come from the whole dose curve; as a rule, active = well fitted curve in the direction sought with a large enough effect; inconclusive = small, poorly fitted or top-dose-only effect, or another doubt; inactive = no such curve, though single readings can be large; an effect the other way counts as inactive or inconclusive.

SMILES	ELG1 DNA repair	TRPV1 PAM	Giardia killer	FUS suppressor	TRPV1 ag
CCOc1ccc2nc(NC(=O)c3ccc(S(=O)(=O)N4CCOCC4)cc3)sc2c1	-28%	2	10	i	8
CCCOc1ccc(CNC(=O)CCCn2ncn3c(cc4sc(CC)cc43)c2=O)cc1	nt	nt	nt	i	nt
CCC(Nc1ccc(-c2nc(-c3ccco3)no2)cc1[N+](=O)[O-])c1ccccc1 (configuration not stated)	nt	nt	nt	i	nt
Cc1ccc2c(c1)C(c1ccccc1)N(C(=O)c1cccc([N+](=O)[O-])c1)CC(=O)N2 (configuration not stated)	13µM*	-13	-3	i	4
O=C(c1ccco1)N1N=C(c2ccc(Cl)cc2)CC1c1ccco1 (configuration not stated)	-20%	-14	26	i	6
N#Cc1c(N2CCN(C(=O)c3ccco3)CC2)nc(-c2ccccc2)c2c1CCCC2	26µM*	12	7	?	?
CC(=O)C1=C(c2ccc(Br)cc2)C(=O)c2ccccc2C1=O	3.7µM*	1	14	i	-4
COc1cc(OC)c(-c2c3cc(O)c(=O)cc-3oc3cc(O)c(O)cc23)cc1OC	?	-13	-14	nt	104*
O=C(NCc1ccccc1)N1CCOCC1	20%	5	18	i	0
CN(CC(=O)Nc1ccc(Cl)cc1)CC(=O)Nc1sc2c(c1C(N)=O)CCC2	nt	nt	nt	i	nt
CCOC(=O)c1sc(=S)n(C)c1NC(=O)c1cccc(Br)c1	13µM*	1	2	i	0
Cc1ccccc1CN(c1ccc(C(=O)N2CCc3ccccc3C2)cc1)S(C)(=O)=O	15µM*	-30	5	?	?
O=C1N[C@@H](c2ccccc2)COC(=O)[C@@H](Cc2ccc(F)cc2)CC/C=C/C[C@@H]1CC(=O)N(CCO)Cc1ccccc1	26µM*	nt	-7	?	nt
COc1c(C)cc(C(=O)C2CCCN(C(=O)CCc3scnc3C)C2)cc1C (configuration not stated)	12µM*	-4	23	i	?
CC(C)(C)c1ccc(C(=O)N2CCN(CCNC(=O)C(=O)NCc3ccc(Cl)cc3)CC2)cc1	12µM*	2	-8	i	3
Cc1ccc(C)c(N2CCN(S(=O)(=O)c3ccc4c(c3)CCC(=O)N4)CC2)c1	-5%	-24	nt	nt	?
CC(C)(CC(=O)OCC(=O)Nc1ccccc1F)CC1=NS(=O)(=O)c2ccccc2N1	9.2µM*	-1	-7	i	3
Cc1cc2ccccc2cc1C(=O)c1ccccc1	nt	nt	-1	i	nt
Cc1ccc2c(c1)CCCN2C(=O)c1c(C)noc1C	0%	9	38	i	2
COc1cccc(C(=O)COc2cccc(NC(=O)c3cccc([N+](=O)[O-])c3)c2)c1	13µM*	2	4	i	2
CCC1CN(C(=O)N2CCC(C(=O)NCCN(CC)CC)CC2)c2ccccc2O1 (configuration not stated)	nt	nt	nt	i	nt
O=C(CCCn1c(=S)[nH]c2cc3c(cc2c1=O)OCO3)N1CCN(c2ncccn2)CC1	15µM*	-14	6	i	-2
CCOc1c(/C=C(\C#N)C(N)=O)c2ccccc2n1CC	13µM*	2	-11	nt	7
CC(C)OCCCn1c(SCc2ccccc2C#N)nc2c(sc3ccccc32)c1=O	nt	nt	nt	i	nt
COc1ccc(CCNc2nc(-c3ccccn3)cs2)cc1OC	18µM*	-23	-22	i	5
SMILES	ELG1 DNA repair	TRPV1 PAM	Giardia killer	FUS suppressor	TRPV1 ag
CCOc1ccccc1Nc1sc(C(=O)c2ccc(Cl)cc2)c(N)c1C(=O)NCCc1ccccc1	nt	nt	nt	i	nt
Clc1cccc(-c2nnc(SCc3nc4ccccc4[nH]3)n2Cc2ccco2)c1	0%	9	-11	?	10
O=C(Nc1ccccc1F)c1ccc([N+](=O)[O-])s1	23µM*	-26	?	i	?
O=C(NCc1cccnc1)c1cc(Sc2ccc(F)cc2F)nc2ccccc12	21µM*	-7	-9	i	?
c1ccc(CN2CCN(c3ncnc4c3[nH]c3ccccc34)CC2)cc1	15µM*	-34	-2	nt	80*
CC(C)(C)OC(=O)C[C@H]1C/C=C\C[C@@H](CC(=O)N(CCO)Cc2ccccc2)C(=O)N[C@H](Cc2c[nH]c3ccccc23)COC1=O	21µM*	nt	-8	20µM*	nt
CCc1ccc(NC(=O)C(NS(=O)(=O)c2cccs2)C(C)C)cc1 (configuration not stated)	nt	nt	nt	i	nt
O=C(NCc1cccs1)C1CCN(c2ccc(S(=O)(=O)N3CCOCC3)cc2Cl)CC1	18µM*	-30	-6	nt	-5
COc1ccc2sc(-c3ccc(S(C)(=O)=O)cc3)c(C(=O)NCCc3c[nH]c4ccccc34)c2c1	18µM*	nt	34	i	nt
Cc1ccccc1NC(=O)CSc1nc2c(c(=O)n(C)c(=O)n2C)n1Cc1ccccc1F	nt	nt	nt	i	nt
CC1(C)Nc2ccc(O)cc2-c2c1ssc2=S	12µM*	-1	9	i	-2
Cc1onc(-c2ccccc2)c1C(=O)c1c[nH]c(C(=O)NCc2ccccn2)c1	16µM*	6	2	i	1
CCOc1cc(C2c3c(-c4cc(C)ccc4O)n[nH]c3C(=O)N2CCCOC(C)C)ccc1O (configuration not stated)	nt	nt	nt	i	nt
Cc1ccc2c(c1)N(C(=O)Nc1cccc(C)c1C)CCO2	nt	nt	nt	i	nt
Cc1cc(C)n(C(N)=NC(=O)c2ccccc2)n1	nt	nt	nt	i	nt
Cc1cc(C)cc(OCc2cc(=O)n3c4c(sc3n2)CCCC4)c1	nt	nt	nt	i	nt
COc1ccc(-c2nnc(SCC(=O)Nc3ncc(C)s3)n2-c2ccccc2)cc1OC	21µM*	20	10	i	1
CC(C)(C)c1ccc(C(=O)Nc2ccc(C(=O)NCc3cccnc3)cc2)cc1	0.52µM*	-19	-15	i	19
Cc1cc(Cl)ccc1NC(=O)Cn1nnc2sc(-c3ccccc3)cc2c1=O	nt	nt	nt	i	nt
NC(=O)[C@H](Cc1cc2ccccc2s1)NC(=O)[C@@H]1CC2(CC(c3cccc(NC(=O)[C@@H]4CCC(=O)N4)c3)=NO2)CN1C(=O)c1ccccc1 (some centres not stated)	3%	10	-16	35µM*	-2
O=C(C1CCN(S(=O)(=O)c2cccc3cccnc23)CC1)N1CCN(c2ccc(Cl)cc2)CC1	18µM*	nt	-12	28µM*	nt
CCOC(=O)c1cnc2ccc(C)cc2c1Nc1ccc(OCc2ccccc2Cl)cc1	nt	nt	nt	i	nt

From PubChem
